This is part of a sample that, as a whole, favours compounds with a hit. Of some 79,000 tested, about 15% had one in any assay. Activity calls are given as the source filed them. Rule as the data show it: active = growth inhibition above about 70%; inactive = the rest.
Legend:
[1] = NCI Yeast Anticancer Drug Screen. Data for the rad50 strain (AID 155);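 also: 0% = growth of vehicle-only cultures of the same strain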; settings: S. cerevisiae rad50 strain growth inhibition, hits give high values
Procedure, shortened: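 Compounds were tested on a yeast strain with an engineered DNA damage repair alteration; the reported value is growth inhibition normalised to vehicle treatment.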

[2] = NCI Yeast Anticancer Drug Screen. Data for the mec2-1 strain (AID 157); settings: S. cerevisiae mec2-1 strain, hits give high values
Procedure, shortened: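 Compounds were applied to mec2-1 yeast cells. Their growth was then compared with that of vehicle-treated cultures to give growth inhibition.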

[3] = NCI Yeast Anticancer Drug Screen. Data for the sgs1 mgt1 strain (AID 161);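 also: 0% = growth of cultures given vehicle only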; settings: S. cerevisiae sgs1 mgt1 strain, hits give high values
Procedure, shortened: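 Percent growth inhibition was derived by comparing compound-exposed mutant yeast with vehicle-exposed cultures. The strain carries alterations in DNA damage repair.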

[4] = NCI Yeast Anticancer Drug Screen. Data for the cln2 rad14 strain (AID 165);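 also: 0% = growth equal to vehicle treated cultures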; settings: S. cerevisiae cln2 rad14 strain, hits give high values
Procedure, shortened: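 Strain: cln2 rad14 yeast, altered in cell cycle control and DNA damage repair. Read-out: growth inhibition vs vehicle.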

[5] = NCI Yeast Anticancer Drug Screen. Data for the bub3 strain (AID 167); settings: S. cerevisiae bub3 mutant strain, hits give high values
Procedure, shortened: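 Growth of a checkpoint-deficient yeast mutant is measured after compound exposure. Values represent inhibition relative to vehicle.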

[6] = NCI Yeast Anticancer Drug Screen. Data for the mlh1 rad18 strain (AID 175); settings: S. cerevisiae mlh1 rad18 strain growth inhibition, hits give high values
Procedure, shortened: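 A repair-deficient yeast strain is exposed to test compound, and growth is scored relative to vehicle-treated controls.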

[7] = at 5.0 µM (retest, dose inferred, filed as 0.5)
[8] = at 50.0 µM (retest, dose inferred, filed as 5.0)

Measured: growth inhibition

CC1=NC(=Cc2ccc(Cl)cc2)C(=O)N1n1c(-c2ccccc2)nc2ccccc2c1=O
inactive: [1]; [7] -8% | [1]; [8] 59% | [1]; at 50.0 µM 67.3% | [2]; [7] -10% | [3]; [7] -7% | [4]; [7] -24% | [5]; [7] -6% | [6]; [7] 5% | [6]; [8] 59%
active: [2]; [8] 83% | [2]; at 50.0 µM 70.2% | [3]; [8] 71% | [3]; at 50.0 µM 86% | [4]; [8] 83% | [4]; at 50.0 µM 80% | [5]; [8] 87% | [5]; at 50.0 µM 82% | [6]; at 50.0 µM 81.5%

NNCc1cc(Cl)c2cccnc2c1O
inactive: [1]; [7] 18% | [2]; [7] 6% | [3]; [7] 7% | [4]; [7] -8% | [5]; [7] -1% | [6]; [7] 9%
active: [1]; [8] 96% | [1]; at 50.0 µM 98.8% | [2]; [8] 99% | [2]; at 50.0 µM 98.8% | [3]; [8] 98% | [3]; at 50.0 µM 98.5% | [4]; [8] 98% | [4]; at 50.0 µM 97.5% | [5]; [8] 98% | [5]; at 50.0 µM 99% | [6]; [8] 98% | [6]; at 50.0 µM 98.7%

N#CC(C#N)C(C#N)c1ccc(Cl)c(Cl)c1 (stereo not given)
inactive: [3]; [7] 36% | [4]; [7] 25%
active: [1]; [7] 79% | [1]; [8] 99% | [1]; at 50.0 µM 99.7% | [2]; [7] 72% | [2]; [8] 100% | [2]; at 50.0 µM 99.7% | [3]; [8] 100% | [3]; at 50.0 µM 99.8% | [4]; [8] 99% | [4]; at 50.0 µM 99.4% | [5]; [7] 99% | [5]; [8] 99% | [5]; at 50.0 µM 99.7% | [6]; [7] 70% | [6]; [8] 100% | [6]; at 50.0 µM 99.5%

CCCCCCCC/C=C\CCCCCCCCN1CCOCC1
active: [1]; at 50.0 µM 99.2% | [2]; at 50.0 µM 99.3% | [3]; at 50.0 µM 99.2% | [4]; at 50.0 µM 97.5% | [5]; at 50.0 µM 99.1% | [6]; at 50.0 µM 99.2%
inactive: [1]; [7] -2% | [1]; [8] -2% | [2]; [7] 0% | [2]; [8] -2% | [3]; [7] -4% | [3]; [8] 5% | [4]; [7] 11% | [4]; [8] 3% | [5]; [7] 15% | [5]; [8] 19% | [6]; [7] -3% | [6]; [8] 1%

Cc1c2cc(Cl)ccc2cc2c1ccc1ccccc12
inactive: [1]; [7] 12% | [1]; [8] 5% | [2]; [7] -7% | [2]; [8] 6% | [3]; [7] 2% | [3]; [8] 14% | [4]; [7] -3% | [4]; [8] 8% | [5]; [7] -6% | [5]; [8] -4% | [6]; [7] -4% | [6]; [8] 16%
active: [1]; at 50.0 µM 96.7% | [2]; at 50.0 µM 98.8% | [3]; at 50.0 µM 99.2% | [4]; at 50.0 µM 70.8% | [5]; at 50.0 µM 96.5% | [6]; at 50.0 µM 98.5%

O=C(CBr)c1ccc2cc(Br)c3ccccc3c2c1
inactive: [1]; [7] 55% | [1]; at 50.0 µM 64% | [2]; at 50.0 µM 44% | [3]; at 50.0 µM 68.5% | [4]; [7] 16% | [4]; at 50.0 µM 46.1% | [5]; at 50.0 µM 41.1% | [6]; at 50.0 µM 61%
active: [1]; [8] 94% | [2]; [7] 84% | [2]; [8] 96% | [3]; [7] 98% | [3]; [8] 95% | [4]; [8] 92% | [5]; [7] 81% | [5]; [8] 94% | [6]; [7] 83% | [6]; [8] 95%

O=[N+]([O-])/C(C(Cl)=C(Cl)Cl)=C(/Sc1ccccc1)N1CCOCC1
active: [1]; [8] 99% | [1]; at 50.0 µM 88.2% | [2]; [8] 99% | [2]; at 50.0 µM 91.8% | [3]; [8] 99% | [3]; at 50.0 µM 85.8% | [4]; [8] 99% | [4]; at 50.0 µM 89.2% | [5]; [8] 99% | [5]; at 50.0 µM 89.5% | [6]; [8] 98% | [6]; at 50.0 µM 83.2%
inactive: [1]; [7] 5% | [2]; [7] 2% | [3]; [7] -4% | [4]; [7] -7% | [5]; [7] -20% | [6]; [7] 15%

O=C(c1cccc(Cl)c1)c1ccc2ccccc2c1C(=O)O
inactive: [1]; [7] 10% | [1]; [8] 1% | [1]; at 50.0 µM 12.3% | [2]; [7] -8% | [2]; [8] 0% | [2]; at 50.0 µM 45.9% | [3]; [7] -1% | [3]; [8] 1% | [3]; at 50.0 µM 0.7% | [4]; [7] -3% | [4]; [8] -1% | [4]; at 50.0 µM 5.6% | [5]; [7] -6% | [5]; [8] 1% | [5]; at 50.0 µM -1.5% | [6]; [7] -6% | [6]; [8] 5% | [6]; at 50.0 µM 5.75%

CCCCCC(CO)C(O)(C(F)(F)F)C(F)(F)F (stereo not given)
inactive: [1]; [7] -23% | [1]; [8] -5% | [1]; at 50.0 µM 44.8% | [2]; [7] -26% | [2]; [8] 7% | [2]; at 50.0 µM 33.9% | [3]; [7] 1% | [3]; [8] 9% | [3]; at 50.0 µM 65.4% | [4]; [7] 3% | [4]; [8] 15% | [4]; at 50.0 µM 47.4% | [5]; [7] 0% | [5]; [8] 11% | [5]; at 50.0 µM -30.4% | [6]; [7] -26% | [6]; [8] -1% | [6]; at 50.0 µM 49.1%

CCOC(=O)/C=C/c1ccc([N+](=O)[O-])o1
inactive: [1]; [7] 18% | [2]; [7] 3% | [2]; at 50.0 µM 31.4% | [3]; [7] 21% | [4]; [7] 4% | [4]; [8] 58% | [4]; at 50.0 µM 34.5% | [5]; [7] 11% | [5]; at 50.0 µM 27.1% | [6]; [7] 28%
active: [1]; [8] 91% | [1]; at 50.0 µM 73.2% | [2]; [8] 72% | [3]; [8] 93% | [3]; at 50.0 µM 91.5% | [5]; [8] 82% | [6]; [8] 93% | [6]; at 50.0 µM 85.5%

From PubChem BioAssay (NCI)
